We go through three molecules from PubChem BioAssay.

Where “and” joins values, the source holds several entries; their conditions need not be identical. Equal entries are not always repeated. Inconclusive results are not listed. Calls of active or inactive are those of the source.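 Rule for the calls, unless noted: active = normalized viability below 100% at a tested concentration; inactive = the rest.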

The nature of assay [1]: liver-stage malaria parasite growth inhibition, primary screen, cell-based, HepG2, luciferase luminescence, HepG2 viability (AID 624349; in the data active = parasite load remaining mostly below about 12%, no sharp cut-off; inactive = mostly above about 10%;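 note: 100% = mean of DMSO negative control wells on the same plate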). The following applies: P. berghei liver stage in HepG2, luciferase luminescence, concentration not given here; parasite load remaining: stronger effect = lower value; viability: measured here: HepG2 viability without parasites.
The nature of assay [2]: Cy5 fluorescence interference with SSB-bound oligo, artefact control for HCV NS3 helicase inhibitor project, biochemical, NIH Clinical Collection, E. coli SSB (AID 743268; call rule not given here).
For assay [3], the system named is Hepatitis C virus NS3 helicase. The assay is described as follows: HCV NS3 helicase inhibitors, primary screen, biochemical, fluorescence polarization, NIH Clinical Collection (AID 743270; call rule not given here). As to conditions: NS3 helicase binding to Cy5-dT15 DNA, stronger effect = higher value, concentration not given here.
The target of assay [4] is 6-phosphogluconate dehydrogenase, decarboxylating (Homo sapiens) (UniProt P52209). Put plainly: 6PGD enzyme inhibitors, primary screen, biochemical, human, recombinant enzyme, NADPH absorbance (AID 1159550;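 active = at least 20% inhibition of 6-phosphogluconate dehydrogenase activity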). The following applies: recombinant 6PGD, NADPH absorbance 341 nm; at 10 µM; stronger effect = higher value.
The nature of assay [5]: differential killing of epithelial or mesenchymal cells, primary screen, imaging, PC-3E GFP, TEM4-18 mCherry, co-culture (AID 1345086;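 active = compounds killing one labelled cell type while sparing the other, by normalised counts and ratio limits, not self-fluorescent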;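 for all read-outs here: cells exposed to compound for 72 h before imaging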;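 for red/green cell ratio (normalised): normalised mesenchymal count divided by normalised epithelial count so high means epithelial killing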). As to conditions: imaging cell counts, at 1 µM; for red/green cell ratio (normalised): actives lie on both sides, counts scaled to control wells, 1 = unselective.
A short description of assay [6]: sensitizers of A549 cells to miR-34 induction, primary screen, imaging, A549 dox-inducible miR-34, nuclei and caspase counts (AID 1347080;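 active = compounds whose cell count with miR-34 switched on is under 0.7 times the count with it off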). The following applies: A549 miR-34 inducible, Hoechst nuclei count, 48 h.
A short description of assay [7]: ovarian cancer cell viability with rucaparib, profiling panel, oncology-focused library, rucaparib conditional (AID 1508598). The following applies: patient-derived ovarian cancer cells, CellTiter-Glo viability, 144 h, stronger effect = lower value. For orientation: In ATP-based viability assays light output follows the ATP content of the culture.
For assay [8], the target named is Mitogen-activated protein kinase 7 (Homo sapiens) (UniProt Q13164). The assay is described as follows: ERK5 transactivation activators in reporter cells, primary screen, cell-based, HTS (AID 1508626;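 active = luciferase signal above three times the same-plate solvent-only control wells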;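 note: luciferase driven by Gal4-ERK5 fusion binding five Gal4 sites before minimal TATA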). As to conditions: HeLa Gal4-ERK5 transactivation, 18 h, at 5 µM, stronger effect = higher value.
Assay [9] is described as follows: SU-DIPG-VI glioma cell viability, MIPE4.0 library, CellTiter-Glo luminescence, qHTS (AID 1347066; cut-off not given, nearly all actives have AC50 up to about 30 µM;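 note: cells exposed to compound for 48 hours before readout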). As to conditions: CellTiter-Glo ATP luminescence.
The nature of assay [10]: survival rescue of mitochondrial mutant cells in low glucose, primary screen, MELAS cybrids, Rieske KO mouse fibroblasts, CellTiter-Glo (AID 1508586;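 active = mean z-score across replicates of 1.96 or higher in either the MELAS or the Rieske mutant cell line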;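 note: z relative to plate mean and SD of compound and empty wells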).
Assay [11] deals with NAD(+) hydrolase SARM1 (Homo sapiens) (UniProt Q6SZW1). Put plainly: SARM1 TIR NADase inhibitors, cell lysate, NAD-Glo luminescence (AID 1508614;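 active = compound whose remaining NAD level is above about 45 nM, limit read from the data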;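 note: higher remaining NAD means stronger inhibition of SARM1 NADase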). The following applies: SAM-TIR HEK293T lysate NADase, at 1 µM, stronger effect = higher value.
A short description of assay [12]: viability rescue of complex I mutant cybrids, primary screen, cell-based, galactose medium, ATP luminescence (AID 1645843;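 active = z-score of at least 1.8 in each of two replicates, scored against plate mean and spread of sample wells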;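 note: positive z means more ATP and so rescue of galactose-driven cybrid death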). As to conditions: complex I mutant cybrid cells, 72 h, stronger effect = higher value.
Where [13] appears, read: measured here: epithelial PC-3E GFP cell survival.
Where [14] appears, read: measured here: mesenchymal TEM4-18 mCherry cell survival.
Setting [15] is: stronger effect = lower value, cell number ratio, induced over uninduced.
The mark [16] stands for this setting: measured here: relative caspase fold change +Dox/-Dox.
Setting [17] is: measured here: total cells with miR-34 induction, stronger effect = lower value.
The mark [18] stands for this setting: measured here: total cells without miR-34 induction.

Chain of 6-phosphogluconate dehydrogenase, decarboxylating (Homo sapiens) (P52209 whole entry, looked up): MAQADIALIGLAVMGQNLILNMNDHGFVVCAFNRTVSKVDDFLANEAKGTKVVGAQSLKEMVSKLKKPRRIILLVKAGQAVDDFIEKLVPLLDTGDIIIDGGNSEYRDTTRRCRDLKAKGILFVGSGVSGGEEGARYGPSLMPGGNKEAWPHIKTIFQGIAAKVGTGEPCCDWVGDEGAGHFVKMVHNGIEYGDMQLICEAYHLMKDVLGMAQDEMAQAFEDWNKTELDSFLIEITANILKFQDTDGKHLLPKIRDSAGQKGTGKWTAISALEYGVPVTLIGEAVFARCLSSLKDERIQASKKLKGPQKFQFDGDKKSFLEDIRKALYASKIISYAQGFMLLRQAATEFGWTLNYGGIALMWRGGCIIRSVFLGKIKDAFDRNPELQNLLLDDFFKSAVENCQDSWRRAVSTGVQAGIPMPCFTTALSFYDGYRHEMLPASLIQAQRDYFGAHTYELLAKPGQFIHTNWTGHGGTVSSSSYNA
Chain of Mitogen-activated protein kinase 7 (Homo sapiens) (Q13164 whole entry, looked up, the tested form may be a part): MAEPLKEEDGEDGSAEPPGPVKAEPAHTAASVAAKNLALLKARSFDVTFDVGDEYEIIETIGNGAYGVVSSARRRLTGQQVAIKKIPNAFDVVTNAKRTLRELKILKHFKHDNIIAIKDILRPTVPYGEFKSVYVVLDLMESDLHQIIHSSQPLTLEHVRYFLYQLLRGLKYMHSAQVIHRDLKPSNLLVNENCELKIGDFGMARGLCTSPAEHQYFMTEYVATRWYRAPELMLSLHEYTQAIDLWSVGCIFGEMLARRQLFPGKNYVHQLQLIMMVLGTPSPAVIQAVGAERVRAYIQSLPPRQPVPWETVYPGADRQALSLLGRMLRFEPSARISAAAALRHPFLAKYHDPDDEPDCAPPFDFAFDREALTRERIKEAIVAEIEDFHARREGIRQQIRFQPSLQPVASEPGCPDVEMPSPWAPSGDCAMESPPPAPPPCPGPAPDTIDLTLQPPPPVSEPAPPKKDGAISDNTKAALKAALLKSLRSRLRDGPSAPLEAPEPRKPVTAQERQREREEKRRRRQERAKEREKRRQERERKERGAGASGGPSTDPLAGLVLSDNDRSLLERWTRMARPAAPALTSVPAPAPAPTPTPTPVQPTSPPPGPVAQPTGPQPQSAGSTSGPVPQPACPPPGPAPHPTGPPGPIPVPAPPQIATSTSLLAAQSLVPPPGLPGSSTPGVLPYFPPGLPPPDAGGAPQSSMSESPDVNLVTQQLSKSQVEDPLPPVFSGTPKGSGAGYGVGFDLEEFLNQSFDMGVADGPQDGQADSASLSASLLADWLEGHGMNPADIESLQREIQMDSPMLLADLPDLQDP
Chain of NAD(+) hydrolase SARM1 (Homo sapiens) (Q6SZW1 whole entry, looked up): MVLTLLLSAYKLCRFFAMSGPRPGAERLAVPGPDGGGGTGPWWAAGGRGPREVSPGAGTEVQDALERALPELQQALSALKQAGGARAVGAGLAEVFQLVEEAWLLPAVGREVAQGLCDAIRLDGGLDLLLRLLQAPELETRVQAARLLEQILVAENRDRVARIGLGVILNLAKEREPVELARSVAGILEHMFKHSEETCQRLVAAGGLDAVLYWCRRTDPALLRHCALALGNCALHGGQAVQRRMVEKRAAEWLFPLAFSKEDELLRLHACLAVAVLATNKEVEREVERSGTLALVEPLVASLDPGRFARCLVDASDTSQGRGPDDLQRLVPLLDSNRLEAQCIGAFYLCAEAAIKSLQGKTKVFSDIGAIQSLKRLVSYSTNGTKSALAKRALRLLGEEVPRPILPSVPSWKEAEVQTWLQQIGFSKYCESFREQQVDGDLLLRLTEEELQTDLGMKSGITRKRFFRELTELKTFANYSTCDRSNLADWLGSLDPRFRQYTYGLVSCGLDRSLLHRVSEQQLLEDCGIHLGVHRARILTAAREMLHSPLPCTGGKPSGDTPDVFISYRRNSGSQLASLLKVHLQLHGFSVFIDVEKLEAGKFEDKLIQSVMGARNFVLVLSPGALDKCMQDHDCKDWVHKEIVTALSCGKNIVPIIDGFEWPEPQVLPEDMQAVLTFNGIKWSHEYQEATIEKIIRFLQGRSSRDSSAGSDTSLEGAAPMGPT

In general, viability refers to a read-out of living cells in per cent, often relative to untreated cells. The term inhibition denotes the drop in the measured response relative to a control, in per cent. For the molecule `O=C(O[C@@H]1Cc2c(O)cc(O)cc2O[C@@H]1c1cc(O)c(O)c(O)c1)c1cc(O)c(O)c(O)c1`, the parasite load remaining in assay [1] is 87.1% (inactive). For the same molecule, the viability is 76.9% in [1]; 112% (inactive) in assay [7] (at 0.000305 µM, OCI-C5x cells, with rucaparib 10 µM, 100% = cells with rucaparib alone); 121% (inactive) in assay [7] (at 0.000305 µM, OCI-C5x cells, without rucaparib); 103% (inactive) in assay [7] (at 0.000305 µM, OCI-P5x cells, with rucaparib 20 µM, 100% = cells with rucaparib alone); 104% (inactive) in assay [7] (at 0.000305 µM, OCI-P5x cells, without rucaparib); 120% (inactive) in assay [7] (at 0.00122 µM, OCI-C5x cells, with rucaparib 10 µM, 100% = cells with rucaparib alone). For the same molecule, the viability in [7] (at 0.00122 µM, OCI-C5x cells, without rucaparib) is 118% (inactive); in assay [7] (at 0.00122 µM, OCI-P5x cells, with rucaparib 20 µM, 100% = cells with rucaparib alone), 73.5% (active); in assay [7] (at 0.00122 µM, OCI-P5x cells, without rucaparib), 91% (active); in [7] (at 0.00488 µM, OCI-C5x cells, with rucaparib 10 µM, 100% = cells with rucaparib alone) it was 123% (inactive); in assay [7] (at 0.00488 µM, OCI-C5x cells, without rucaparib), 116% (inactive); in assay [7] (at 0.00488 µM, OCI-P5x cells, with rucaparib 20 µM, 100% = cells with rucaparib alone) it was 90.4% (active). Also, the viability in [7] (at 0.00488 µM, OCI-P5x cells, without rucaparib) is 107% (inactive); in [7] (at 0.0195 µM, OCI-C5x cells, with rucaparib 10 µM, 100% = cells with rucaparib alone), 104% (inactive); in assay [7] (at 0.0195 µM, OCI-C5x cells, without rucaparib) it was 117% (inactive); in assay [7] (at 0.0195 µM, OCI-P5x cells, with rucaparib 20 µM, 100% = cells with rucaparib alone), 82.9% (active); in [7] (at 0.0195 µM, OCI-P5x cells, without rucaparib) it was 100% (inactive); in assay [7] (at 0.0781 µM, OCI-C5x cells, with rucaparib 10 µM, 100% = cells with rucaparib alone), 118% (inactive). In addition, the viability in assay [7] (at 0.0781 µM, OCI-C5x cells, without rucaparib) was 119% (inactive); in [7] (at 0.0781 µM, OCI-P5x cells, with rucaparib 20 µM, 100% = cells with rucaparib alone), 96.1% (active); in assay [7] (at 0.0781 µM, OCI-P5x cells, without rucaparib), 106% (inactive); in assay [7] (at 0.313 µM, OCI-C5x cells, with rucaparib 10 µM, 100% = cells with rucaparib alone) it was 109% (inactive); in assay [7] (at 0.313 µM, OCI-C5x cells, without rucaparib), 120% (inactive); in assay [7] (at 0.313 µM, OCI-P5x cells, with rucaparib 20 µM, 100% = cells with rucaparib alone), 94.4% (active). Further, the viability in assay [7] (at 0.313 µM, OCI-P5x cells, without rucaparib) is 110% (inactive); in assay [7] (at 1.25 µM, OCI-C5x cells, with rucaparib 10 µM, 100% = cells with rucaparib alone), 111% (inactive); in [7] (at 1.25 µM, OCI-C5x cells, without rucaparib), 108% (inactive); in [7] (at 1.25 µM, OCI-P5x cells, with rucaparib 20 µM, 100% = cells with rucaparib alone), 97.8% (active); in [7] (at 1.25 µM, OCI-P5x cells, without rucaparib) it was 104% (inactive); in assay [7] (at 5 µM, OCI-C5x cells, with rucaparib 10 µM, 100% = cells with rucaparib alone) it was 117% (inactive). Also, the viability in [7] (at 5 µM, OCI-C5x cells, without rucaparib) is 114% (inactive); in [7] (at 5 µM, OCI-P5x cells, with rucaparib 20 µM, 100% = cells with rucaparib alone), 89.7% (active); in assay [7] (at 5 µM, OCI-P5x cells, without rucaparib), 92.1% (active). The fluorescence ratio in assay [2] was 0.63 (active). In addition, the inhibition in assay [3] was -3.56% (inactive); in assay [4], 15.4% (inactive). Besides, the red/green cell ratio (normalised) in [5] was 1.15 (inactive). The normalised cell number in assay [5] (setting [13]) worked out at 0.79; in assay [5] (setting [14]), 0.91. In addition, the fold change in assay [6] (setting [15]) is 0.998 (inactive); in [6] (setting [16]), 0.749. The cell count in assay [6] (setting [17]) was determined as 5870; in [6] (setting [18]), 5880. Also, in [8], the luciferase signal is 48 AU (inactive).

For `C=CC1=C(C(=O)O)N2C(=O)[C@@H](NC(=O)/C(=N\O)c3csc(N)n3)[C@H]2SC1` (stereo in doubt), the parasite load remaining in assay [1] was 166% (inactive) and 48.1% (inactive). Further, the viability in [1] is 87.7% and 99.2%. Further, the inhibition in assay [4] is -2.05% (inactive). For the same molecule, in [5], the red/green cell ratio (normalised) is 1.17 (inactive). The normalised cell number in [5] (setting [13]) came to 0.89; in assay [5] (setting [14]), 1.04. For the same molecule, the call in assay [9] was inactive. The figures for the fold change in assay [6] (setting [15]) and in [6] (setting [16]) were 0.92 (inactive) and 4.11, respectively. Also, the values for the cell count in assay [6] (setting [17]) and in assay [6] (setting [18]) were 12500 and 13600, respectively. Moreover, the z-score in assay [10] (MELAS cybrid survival, CellTiter-Glo 48 h, stronger effect = higher value) was -0.152 (inactive); in assay [10] (Rieske KO mouse fibroblast survival, CellTiter-Glo 72 h) it was -0.423. The remaining NAD in assay [11] is 10 nM (inactive). In addition, the luciferase signal in [8] was 264 AU (inactive).

As to `CON=C(C(=O)NC1C(=O)N2C(C(=O)O)=C(COC(C)=O)CSC12)c1csc(N)n1` (stereo not given), the parasite load remaining in [1] is 73.2% (inactive). In assay [1], the viability was found to be 130%. Besides, the fluorescence ratio in assay [2] is 1.03 (inactive). Also, the figures for the inhibition in assay [3] and in [4] were 4.09% (inactive) and -1.56% (inactive), respectively. The fold change in [6] (setting [15]) is 0.991 (inactive); in assay [6] (setting [16]) it was 2.86. Also, the cell count was found to be 11400 in assay [6] (setting [17]) and 11500 in assay [6] (setting [18]). Further, in [12], the z-score was 0.145 (inactive).
